# Results as given in PubChem BioAssay (NCATS).
# Results filed as inconclusive are left out. Where a call stands in place of a potency, no number is given. A number with no mark means an inactive call. Calls of active or inactive are those of the source. Calls follow the shape of the dose curve; as a rule, active = well fitted curve in the direction sought with a large enough effect; inconclusive = small, poorly fitted or top-dose-only effect, or another doubt; inactive = no such curve, though single readings can be large; an effect the other way counts as inactive or inconclusive.
# Key:
# MKL-1 = test: qHTS assay to identify novel small-molecules to repurpose for Merkel cell carcinoma treatment (AID 1296009); conditions: MCC and control cell lines, CellTiter-Glo viability, 72 h; series mostly up to 46 µM; also: nearly all actives have a fitted effect of over 60% in size
# Summary of the method: (§1)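 After compound transfer in DMSO, plates were kept 72 hr at 37 degree celsius. Luminescent ATP signal from CellTiter-Glo served as viability measure, normalized against DMSO and no-cell controls.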
# UISO = test: as above; conditions: MCC and control cell lines, CellTiter-Glo viability, 72 h; series mostly up to 46 µM
# Summary of the method: as §1
# C33A = test: Primary qHTS to identify gynecologic anti-cancer compounds using libraries of approved drugs and bioactive compounds (AID 1345084); conditions: Gynecologic cancer cell panel viability, ATPlite luminescence, 48 h; series mostly up to 57.5 µM; also: nearly all actives have a fitted effect of over 55% in size
# Summary of the method: (§2)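 Cell viability after 48 h drug treatment, ATPlite luminescence readout; five doses.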
# CAOV3 = test: as above; conditions: Gynecologic cancer cell panel viability, ATPlite luminescence, 48 h; series mostly up to 57.5 µM
# Summary of the method: as §2
# CASKI = test: as above; conditions: Gynecologic cancer cell panel viability, ATPlite luminescence, 48 h; series mostly up to 57.5 µM
# Summary of the method: as §2
# Es-2 = test: as above; conditions: Gynecologic cancer cell panel viability, ATPlite luminescence, 48 h; series mostly up to 57.5 µM
# Summary of the method: as §2
# HeLa = test: as above; conditions: Gynecologic cancer cell panel viability, ATPlite luminescence, 48 h; series mostly up to 57.5 µM
# Summary of the method: as §2
# MKL-2 = test: qHTS assay to identify novel small-molecules to repurpose for Merkel cell carcinoma treatment (AID 1296009); conditions: MCC and control cell lines, CellTiter-Glo viability, 72 h; series mostly up to 46 µM; also: nearly all actives have a fitted effect of over 60% in size
# Summary of the method: as §1
# WaGa = test: as above; conditions: MCC and control cell lines, CellTiter-Glo viability, 72 h; series mostly up to 46 µM
# Summary of the method: as §1
# NIH3T3 = test: as above; conditions: MCC and control cell lines, CellTiter-Glo viability, 72 h; at 44.8 µM (top of the series) unless noted
# Summary of the method: as §1
# Potency is read from the fitted curve at half-maximal effect.
SMILES,Potency (MKL-1),Potency (UISO),Potency (C33A),Potency (CAOV3),Potency (CASKI),Potency (Es-2),Potency (HeLa),Potency (MKL-2),Potency (WaGa),outcome (NIH3T3)
Cc1nc2n(c(=O)c1CCN1CCC(C(=O)c3ccc(F)cc3)CC1)CCS2,inactive,inactive,inactive,inactive,inactive,inactive,inactive,–,–,–
CC[C@@]1(O)C(=O)OCc2c1cc1n(c2=O)Cc2c-1nc1ccccc1c2/C=N/OC(C)(C)C,–,0.168 µM (active),–,–,–,–,inactive,0.0376 µM (active),0.0266 µM (active),–
C[C@H](CN1CCCC1)C(=O)c1ccc(C(F)(F)F)cc1,inactive,inactive,–,inactive,inactive,inactive,inactive,–,inactive,–
CCOC(=O)c1ccc(O)c(O)c1,5.96 µM (active),–,inactive,inactive,inactive,inactive,inactive,–,–,–
C=CCNc1nc(NCC=C)nc(N2CCN(C(c3ccc(F)cc3)c3ccc(F)cc3)CC2)n1,inactive,–,inactive,–,inactive,inactive,inactive,–,–,–
O=C1NC2CCCCN2C12CCN(CCCN1c3ccccc3CCc3ccc(Cl)cc31)CC2 (stereo not given),–,–,inactive,–,–,–,inactive,21.1 µM (active),–,–
CCCCN(CCN(CCCC)C(=O)N1CCOCC1)C(=O)N1CCOCC1,inactive,–,inactive,inactive,inactive,inactive,inactive,–,inactive,–
OCc1c[nH]c2ccccc12,–,10.9 µM (active),35.5 µM (active),–,–,–,–,24.3 µM (active),–,–
CCCN(CCC)C(=O)C(CCC(=O)OCCCN1CCN(CCOC(=O)Cc2c(C)n(C(=O)c3ccc(Cl)cc3)c3ccc(OC)cc23)CC1)NC(=O)c1ccccc1 (stereo not given),inactive,inactive,inactive,inactive,inactive,inactive,inactive,–,–,–
O=C(O)c1ccccc1Nc1cc(Cl)ccc1C(=O)O,inactive,–,inactive,inactive,inactive,inactive,inactive,–,inactive,–
Nc1c2ccccc2nc2ccccc12,3.35 µM (active),–,–,–,–,14.1 µM (active),–,–,–,–
CC(=O)[C@@]1(O)CC[C@H]2[C@@H]3C[C@H](C)C4=CC(=O)CC[C@]4(C)[C@H]3CC[C@@]21C,inactive,inactive,inactive,inactive,inactive,inactive,inactive,–,inactive,–
CN1CCC(Nc2ncc3ncnc(Nc4ccc(F)c(Cl)c4)c3n2)CC1,–,inactive,–,–,inactive,inactive,inactive,15 µM (active),–,–
O=C1Cc2cc(Cl)ccc2N1,inactive,–,inactive,inactive,inactive,inactive,–,–,inactive,–
COC(=O)C1=C(C)NC(COC(N)=O)=C(C(=O)OC(C)C)C1c1cccc(Cl)c1Cl (stereo not given),inactive,inactive,inactive,inactive,inactive,inactive,inactive,–,–,–
CCCC(=O)c1cc(O)c(O)cc1O,–,–,inactive,–,inactive,inactive,inactive,27.3 µM (active),–,–
CCOC(=O)N1CCC(n2c(=O)[nH]c3cc(Cl)ccc32)CC1,inactive,–,inactive,inactive,inactive,inactive,inactive,–,–,–
CCN(CC)CCOc1ccc(/C(=C(\Cl)c2ccccc2)c2ccccc2)cc1,23.7 µM (active),–,–,–,inactive,–,inactive,–,26.6 µM (active),–

SMILES,Potency (MKL-1),Potency (UISO),Potency (C33A),Potency (CAOV3),Potency (CASKI),Potency (Es-2),Potency (HeLa),Potency (MKL-2),Potency (WaGa),outcome (NIH3T3)
CC(CC1c2ccccc2CCc2ccccc21)CN(C)C (stereo not given),inactive,inactive,inactive,–,inactive,inactive,inactive,–,inactive,–
CO/N=C(/C(=O)N[C@@H]1C(=O)N2C(C(=O)OCOC(=O)C(C)(C)C)=C(C)CS[C@H]12)c1csc(N)n1,inactive,inactive,inactive,inactive,inactive,inactive,inactive,–,–,–
Nc1ccc2c(c1)CN1C(=O)c3ccccc3C1=N2,–,inactive,–,–,6.31 µM (active),10 µM (active),–,inactive,–,–
C=CC[N+]1([C@H]2C[C@H]3[C@@H]4CC[C@H]5C[C@H](OC(C)=O)[C@@H](N6CCCCC6)C[C@]5(C)[C@H]4CC[C@]3(C)[C@H]2OC(=O)CC)CCCCC1,inactive,inactive,inactive,inactive,inactive,inactive,inactive,–,inactive,–
COc1ccc(-n2nc(CCC(=O)N(C)O)cc2-c2ccc(Cl)cc2)cc1,–,–,inactive,inactive,inactive,–,inactive,21.1 µM (active),–,–
Cc1nc(N)nc(N)c1-c1ccc(Cl)c(Cl)c1,–,–,0.447 µM (active),inactive,1.41 µM (active),1 µM (active),11.2 µM (active),inactive,–,–
COc1ccc2c(c1)c(CC(=O)OC/C=C(\C)CC/C=C(\C)CCC=C(C)C)c(C)n2C(=O)c1ccc(Cl)cc1,inactive,inactive,inactive,inactive,inactive,inactive,inactive,–,–,–
Cc1ccc(CCn2c3c(c4cc(Cl)ccc42)CN(C)CC3)cn1,inactive,inactive,inactive,inactive,inactive,inactive,inactive,–,–,–
CCOC(=O)NNc1ccc(N(CC)CC(C)O)nn1 (stereo not given),inactive,inactive,inactive,inactive,inactive,inactive,inactive,–,inactive,–
CC(=O)OCC[N+](C)(C)C,inactive,inactive,inactive,inactive,inactive,inactive,inactive,–,–,–
C/C(=C(/OCCOc1ccc(Cl)cc1)c1ccc(Cl)cc1Cl)n1ccnc1,inactive,–,inactive,–,inactive,inactive,inactive,–,–,–
CN(C)CCOC1=Cc2ccccc2Sc2ccc(Cl)cc21,inactive,inactive,inactive,inactive,inactive,inactive,inactive,–,–,–
Nc1cc(C(F)(F)F)ccc1S,–,13.3 µM (active),inactive,inactive,inactive,inactive,inactive,11.9 µM (active),–,inactive
CCCCCC(=O)O[C@]1(C(C)=O)CC[C@H]2[C@@H]3CCC4=CC(=O)CC[C@]4(C)[C@H]3CC[C@@]21C,–,–,–,inactive,inactive,inactive,–,inactive,–,–
Cc1cccc(N(C)C(=S)Oc2ccc3c(c2)C2CCC3C2)c1 (stereo not given),inactive,–,inactive,inactive,inactive,–,inactive,–,–,–
COc1ccc([C@@H]2Sc3ccccc3NC(=O)[C@@H]2O)cc1,–,–,inactive,–,inactive,inactive,inactive,inactive,–,–
Cc1ccc(/C=N/n2c(-c3ccccc3)csc2=S)cc1,inactive,–,inactive,inactive,inactive,inactive,inactive,–,–,–
